Experimental data from PubChem BioAssay (NCI).
About 83,000 compounds went through this panel and 20% of them were active in at least one assay; those are over-represented in the sample as a whole.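 Single-dose data. Exposure time 48 hours. Values below 10 considered active.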 A number with no mark means an inactive call. Activity calls are given as the source filed them.

What follows are compounds tested on HCT-116 colon (assay: NCI-60 one-dose screen, 48 h (100 = growth as untreated, 0 = no growth, -100 = all killed)). Settings: 10 µM unless noted.

| Structure (SMILES) | growth |
| --- | --- |
| CCOC(=O)c1c(NC(=O)c2ccc(C(C)C)cc2)sc2c(CN(C)C)c(O)ccc12 | 4.82% (active) |
| CCOC(=O)c1cnc2ccccc2c1Cl | 95.7% |
| CCN(CC)c1nc(SCc2ccccc2Cl)ncc1C | 94.2% |
| O=C1Nc2ccc(I)cc2C1=O | 71.8% |
| O=S(=O)(NCCNc1nccc(-c2c(-c3cccc(F)c3)nc3occn23)n1)c1ccc(Br)cc1 | 69.1% |
| CC(C)c1ccc(COCc2cc(CN3CCCC3)c(O)c3ncccc23)cc1 | 5.58% (active) |
| COc1ccc2cc(C(=O)c3coc4ccc(O)cc34)ccc2c1 | 94% |
| O=C(CI)NC1Oc2ccccc2-c2oc(=O)c(-c3ccccc3)cc21 (centres undefined) | -37.5% (active) |
| Cc1ccc(-n2c(=S)[nH]c3sc4c(c3c2=O)CCC(=O)C4)cc1 | 36.2% |
| C=CCn1c(SCC(=O)Nc2ccc(C(=O)/C=C/c3cc4cc(OC)ccc4nc3Cl)cc2)nnc1-c1ccc(Br)cc1 | -44% (active) |
| COc1cccc(/C=C/C(=O)c2cc3c(N)c(C(=O)Nc4ccccc4)sc3nc2C)c1 | 14.9% |
| O=C1C(Cl)=C(Oc2ccccc2)C(=O)c2ccccc21 | 29.3% |
| CC(C)OC(=O)c1ccc2[nH]c(O)c(C(=Nc3ccc(N(C)C(=O)CN4CCN(C)CC4)cc3)c3ccccc3)c2c1 | -47.9% (active) |
| N#CC1C=CN(CC(N)=O)c2ccc3cccnc3c21 (centres undefined) | 94.8% |
| S=C(Nc1ccc(-c2nc(N3CCOCC3)c3cccn3n2)cc1)Nc1cccnc1 | 17.3% |
| Cc1cc2c(O)c(-c3cccc(Cl)c3)c3sc(=O)oc3c2cc1C | 18.1% |
| COC(=O)[C@H]1CCCN1C[C@@H](O)CN1C(=O)/C(=C\c2cc(OC)c(OC)c(OC)c2)c2ccccc21 | 92.8% |
| CS(=O)(=O)Nc1cc(-c2ccc3ncnc(Nc4c(Cl)ccc5c4OCO5)c3c2)cnc1Cl | -22.6% (active) |
| COc1ccc(C(=S)N2CCN(c3ccccc3Cl)CC2)cc1OC | 87.1% |
| CC(C)N1CN2C(=S)NC3C2N(C1)C(=S)N3C (centres undefined) | 105% |

| Structure (SMILES) | growth |
| --- | --- |
| O=C(c1ccc(-c2nc(CSc3nc4ccccc4s3)no2)cc1)N1CCSCC1 | 49.8% |
| O=Nc1c(-c2c(O)[nH]c3ncccc23)[nH]c2ccccc12 | 36.9% |
| O=C(CSc1nnc2n1S(=O)(=O)c1ccccc1N2c1ccccc1)Nc1nc2ccc(F)cc2s1 | 93.5% |
| O=C1/C(=C/c2ccccc2Br)COc2ccc(O)c(O)c21 | -3.23% (active) |
| CCOC(=O)C(=Cc1cccc(Br)c1)C(=O)OCC | 14% |
| COC(C(=O)[C@@H](O)[C@@H](C)O)[C@@H]1Cc2cc3cc(O[C@H]4C[C@@H](O[C@H]5C[C@@H](O)[C@H](O)C(C)O5)[C@H](O)C(C)O4)cc(O)c3c(O)c2C(=O)[C@H]1O[C@H]1C[C@@H](O[C@H]2C[C@@H](O[C@H]3C[C@@H](OC)[C@H](O)C(C)O3)[C@@H](O)C(C)O2)[C@H](O)C(C)O1 (some centres undefined) | 11.2% |
| Cc1ccc(-c2cc(-c3ccc(Cl)cc3)nc(NC(=O)c3cccnc3)n2)cc1 | 98.9% |
| Fc1cccc(CNc2c3ccccc3nc3ccccc23)c1F | 17.5% |
| CN(C)CC(=O)Nc1ccc2ncnc(Nc3ccc(Oc4cccc(C(F)(F)F)c4)c(Cl)c3)c2c1 | 44.1% |
| Cc1cc(N)c2cc(NC(=O)/C=C\c3ccccc3Cl)ccc2n1 | -73% (active) |
| N#CC1=C(N)Oc2c(sc3c(F)cccc23)C1c1ccc(F)cc1 (centres undefined) | 17.4% |
| C/C(=C(/c1ccc(Cl)cc1)c1ccc(OCCN2CCCC2)cc1)c1ccc(Cl)cc1 | 50.4% |
| COC(=O)c1ccc2c(c1)C(=O)c1c-2n(CCCN)c(=O)c2cc([N+](=O)[O-])ccc12 | -100% (active) |
| CS(=O)(=O)C1=CN(CCO)C(=O)N2CCCN=C12 | 97% |
| O=C1Nc2ccccc2[C@]12CC(c1ccccc1)=NN2 | 26.2% |
| O=C(Cn1c(=O)sc2nc3ccccc3nc21)Nc1ncc(Cc2cccc(Cl)c2Cl)s1 | 102% |
| O=C(N/N=C/c1ccc(F)cc1)c1ccc(C(F)(F)F)nc1Nc1cccc(C(F)(F)F)c1 | 10.1% |
| COC(=O)[C@]1(C)CCC[C@]2(C)[C@H]3C[C@H]4C(C(C)C)=C[C@]3(CC[C@H]21)[C@H]1[C@@H]4[C@@H](OCCC#N)CC[C@@H]1OCCC#N | 15.4% |
| CN(C)c1ccc(Nc2cc(-c3cccc(OC(F)(F)F)c3)nc3ccc(N4CCCC4)cc23)cc1 | -31.2% (active) |
| CCn1c(=S)sc2c(Nc3ccc(F)cc3)nc(-c3cccnc3)nc21 | 21.4% |

What follows are compounds tested on HCC-2998 colon in the same assay as above. Settings: 10 µM unless noted.

| Structure (SMILES) | growth |
| --- | --- |
| CCOC(=O)c1cnc2ccccc2c1Cl | 98.4% |
| CCN(CC)c1nc(SCc2ccccc2Cl)ncc1C | 106% |
| O=C1Nc2ccc(I)cc2C1=O | 62.9% |
| O=S(=O)(NCCNc1nccc(-c2c(-c3cccc(F)c3)nc3occn23)n1)c1ccc(Br)cc1 | 106% |
| CC(C)c1ccc(COCc2cc(CN3CCCC3)c(O)c3ncccc23)cc1 | 14.6% |
| O=C(CI)NC1Oc2ccccc2-c2oc(=O)c(-c3ccccc3)cc21 (centres undefined) | 78.2% |
| Cc1ccc(-n2c(=S)[nH]c3sc4c(c3c2=O)CCC(=O)C4)cc1 | 80.8% |
| C=CCn1c(SCC(=O)Nc2ccc(C(=O)/C=C/c3cc4cc(OC)ccc4nc3Cl)cc2)nnc1-c1ccc(Br)cc1 | 95.1% |
| O=C1C(Cl)=C(Oc2ccccc2)C(=O)c2ccccc21 | 66.5% |
| CC(C)OC(=O)c1ccc2[nH]c(O)c(C(=Nc3ccc(N(C)C(=O)CN4CCN(C)CC4)cc3)c3ccccc3)c2c1 | -84.2% (active) |
| N#CC1C=CN(CC(N)=O)c2ccc3cccnc3c21 (centres undefined) | 106% |
| S=C(Nc1ccc(-c2nc(N3CCOCC3)c3cccn3n2)cc1)Nc1cccnc1 | 32.9% |
| Cc1cc2c(O)c(-c3cccc(Cl)c3)c3sc(=O)oc3c2cc1C | 73.1% |
| COC(=O)[C@H]1CCCN1C[C@@H](O)CN1C(=O)/C(=C\c2cc(OC)c(OC)c(OC)c2)c2ccccc21 | 102% |
| CC(C)N1CN2C(=S)NC3C2N(C1)C(=S)N3C (centres undefined) | 113% |
| O=C(c1ccc(-c2nc(CSc3nc4ccccc4s3)no2)cc1)N1CCSCC1 | 94.9% |
| O=C(CSc1nnc2n1S(=O)(=O)c1ccccc1N2c1ccccc1)Nc1nc2ccc(F)cc2s1 | 95.6% |
| O=C1/C(=C/c2ccccc2Br)COc2ccc(O)c(O)c21 | 44.2% |
| COC(C(=O)[C@@H](O)[C@@H](C)O)[C@@H]1Cc2cc3cc(O[C@H]4C[C@@H](O[C@H]5C[C@@H](O)[C@H](O)C(C)O5)[C@H](O)C(C)O4)cc(O)c3c(O)c2C(=O)[C@H]1O[C@H]1C[C@@H](O[C@H]2C[C@@H](O[C@H]3C[C@@H](OC)[C@H](O)C(C)O3)[C@@H](O)C(C)O2)[C@H](O)C(C)O1 (some centres undefined) | 63.7% |
| CN(C)CC(=O)Nc1ccc2ncnc(Nc3ccc(Oc4cccc(C(F)(F)F)c4)c(Cl)c3)c2c1 | 23.7% |
| N#CC1=C(N)Oc2c(sc3c(F)cccc23)C1c1ccc(F)cc1 (centres undefined) | 57.2% |
| C/C(=C(/c1ccc(Cl)cc1)c1ccc(OCCN2CCCC2)cc1)c1ccc(Cl)cc1 | 102% |
| COC(=O)c1ccc2c(c1)C(=O)c1c-2n(CCCN)c(=O)c2cc([N+](=O)[O-])ccc12 | -94.9% (active) |
| CS(=O)(=O)C1=CN(CCO)C(=O)N2CCCN=C12 | 98.6% |
| O=C1Nc2ccccc2[C@]12CC(c1ccccc1)=NN2 | 65% |
| O=C(Cn1c(=O)sc2nc3ccccc3nc21)Nc1ncc(Cc2cccc(Cl)c2Cl)s1 | 101% |
| COC(=O)[C@]1(C)CCC[C@]2(C)[C@H]3C[C@H]4C(C(C)C)=C[C@]3(CC[C@H]21)[C@H]1[C@@H]4[C@@H](OCCC#N)CC[C@@H]1OCCC#N | 65.1% |
| CN(C)c1ccc(Nc2cc(-c3cccc(OC(F)(F)F)c3)nc3ccc(N4CCCC4)cc23)cc1 | 91.1% |
| CCn1c(=S)sc2c(Nc3ccc(F)cc3)nc(-c3cccnc3)nc21 | 86.1% |
